High-throughput results as filed in PubChem BioAssay.
Pol iota inh – qHTS for Inhibitors of Polymerase Iota; Potency, µM (titrated, usually from 115 µM), without a hit: top-dose activity, negative = inhibition, hits mostly inhibitors; 390,000 tested, 1% active; DNA polymerase iota (Homo sapiens), Q9UNA4; Pol iota fluorescent replication assay, 10 min
Target sequence (Q9UNA4 whole entry, looked up): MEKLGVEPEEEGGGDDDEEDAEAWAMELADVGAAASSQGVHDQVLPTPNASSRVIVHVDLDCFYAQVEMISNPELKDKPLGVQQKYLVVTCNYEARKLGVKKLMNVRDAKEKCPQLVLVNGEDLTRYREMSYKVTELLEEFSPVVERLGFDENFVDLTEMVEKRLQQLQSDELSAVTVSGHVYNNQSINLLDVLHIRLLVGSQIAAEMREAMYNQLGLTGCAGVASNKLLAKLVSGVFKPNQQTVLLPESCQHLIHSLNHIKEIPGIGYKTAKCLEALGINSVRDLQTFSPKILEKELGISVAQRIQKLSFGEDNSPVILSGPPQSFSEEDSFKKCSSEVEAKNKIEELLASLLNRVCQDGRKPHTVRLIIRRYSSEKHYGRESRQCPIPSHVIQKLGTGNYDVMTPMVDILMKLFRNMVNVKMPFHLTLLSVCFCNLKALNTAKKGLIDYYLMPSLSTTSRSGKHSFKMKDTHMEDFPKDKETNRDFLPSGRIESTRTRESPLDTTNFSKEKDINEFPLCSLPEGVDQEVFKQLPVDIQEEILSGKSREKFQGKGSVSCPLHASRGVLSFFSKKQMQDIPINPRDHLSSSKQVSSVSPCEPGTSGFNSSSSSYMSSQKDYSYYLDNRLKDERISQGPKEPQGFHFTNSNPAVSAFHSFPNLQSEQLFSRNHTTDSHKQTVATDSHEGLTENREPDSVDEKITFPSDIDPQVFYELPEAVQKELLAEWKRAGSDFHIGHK
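Pol iota at 10 nM preincubated 15 min with compounds at room temperature; reaction started with fluorescent substrate, 50 nM final. Fluorescence read kinetically at 0 and 10 min; buffer-only wells as negative control.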
POLK inh – qHTS for Inhibitors of Polymerase Kappa. DNA polymerase kappa (Homo sapiens), Q9UBT6. 400,000 tested, 0.53% active. Potency, µM (series often up to 107 µM), inactives show at the top dose activity, negative = inhibition, hits mostly inhibitors. purified Pol kappa, fluorescent DNA synthesis assay, 10 min; also: % is scaled to controls: 0 for no effect and ±100 for the full control effect
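Here, compound and 10 nM enzyme are combined for 15 min at room temperature; adding 50 nM substrate (final) starts DNA synthesis, tracked by fluorescence at 0 and 10 min against buffer-only wells.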
WRN helicase inh – qHTS for Inhibitors of WRN Helicase; Potency, µM (highest dose often 114 µM), inactives show at the top dose activity change, negative = inhibition, usual class: inhibitors; 360,000 tested, 0.46% active; WRN helicase unwinding, fluorescent forked duplex, kinetic; Bifunctional 3'-5' exonuclease/ATP-dependent helicase WRN (Homo sapiens), Q14191; also: % is scaled to controls: 0 for no effect and ±100 for the full control effect; nearly all actives have a fitted effect of over 55% in size
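Kinetic red-fluorescence monitoring (525/598 nm) tracks WRN helicase activity after 100 nM fluorophore-quencher forked duplex and 2 mM ATP are added to 20 nM enzyme pretreated 15 min at room temperature with compound.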
POLH inh – qHTS for Inhibitors of Polymerase Eta | DNA polymerase eta (Homo sapiens), Q9Y253 | recombinant Pol eta, fluorescent DNA replication assay | AID 588591, 2011 | 390,000 tested, 1.2% active | Potency, µM (titrated, usually from 114 µM), for the others: at the top dose activity change, negative = inhibition, hits mostly inhibitors; also: % is scaled to controls: 0 for no effect and ±100 for the full control effect
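Pol eta (10 nM) was preincubated with compounds for 15 min at room temperature, after which fluorescent replication substrate (50 nM final) was added to start the reaction. Fluorescence was read kinetically at 0 and 10 min.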
POLB inh – qHTS Assay for Inhibitors of DNA Polymerase Beta; Pol beta primer extension/strand displacement, fluorescence kinetic; Potency, µM (highest dose often 114 µM), inactives show at the highest dose activity change, negative = inhibition, hits mostly inhibitors; 340,000 tested, 1.3% active; also: % is scaled to controls: 0 for no effect and ±100 for the full control effect
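Values derive from four-parameter Hill fits of normalized kinetic data: reads at 0 and 10 min following addition of 50 nM substrate to 10 nM Pol beta preincubated 15 min with compound.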
FEN1 inh – qHTS Assay for the Inhibitors of Human Flap endonuclease 1 (FEN1) | P39748 | Recombinant FEN1 flap cleavage, fluorescence, 15 min | Potency, µM (doses to about 114 µM), for the others: top-dose activity change, negative = inhibition, most hits filed as inhibitors | 390,000 tested, 0.35% active; also: % is scaled to controls: 0 for no effect and ±100 for the full control effect; nearly all actives have a fitted effect of over 65% in size
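FEN1 at 10 nM preincubated with compounds 15 min at room temperature, then flap DNA substrate added at 50 nM final. Signal read at 0 and 15 min; concentration-response fitted with four-parameter Hill equation.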
The depositor's hits bear a star; ? = inconclusive; . = no result given; [ ] = dose if it differs, or a comment. Most compounds without a hit are left out; they make up all but 2.4% or so of the library. Calls follow the shape of the dose curve; as a rule, active = well fitted curve in the direction sought with a large enough effect; inconclusive = small, poorly fitted or top-dose-only effect, or another doubt; inactive = no such curve, though single readings can be large; an effect the other way counts as inactive or inconclusive. Potency is read from the fitted curve at half-maximal effect.

SMILES | Pol iota inh | POLK inh | WRN helicase inh | POLH inh | POLB inh | FEN1 inh
O=C(O)c1cc(N=Nc2ccc(-c3ccc(N=Nc4ccc(O)c(C(=O)O)c4)cc3)cc2)ccc1O | . | 6µM* | . | . | . | .
CCOC(=O)Cc1ccc(NS(=O)(=O)c2ccc(SC)cc2)cc1 | 8% | -3% | -2% | -6% | 12% | -15%
CCCC(=O)Nc1ccccc1OCc1cc(=O)n2cc(C)ccc2n1 | -8% | -2%[60.1 µM] | . | -18% | 33% | 0%
O=C1NC(=S)N/C1=C/c1cccn1-c1ccc([N+](=O)[O-])cc1 | 56µM* | ? | -7% | ? | 7.9µM* | -19%
O=C(O)c1c2c(nc3ccc(F)cc13)CCC2 | 3% | -4% | -2% | -12% | 0% | -17%
N/C(=N\OC(=O)c1ccc2c(c1)OCO2)c1cccc([N+](=O)[O-])c1 | 11% | -7% | -18% | -19% | ? | 12%
C=C(Br)COC(c1ccco1)[C@H](Cc1ccccc1)NC(=O)OC(C)(C)C (stereo not given in full) | 17% | -15% | . | . | . | -25%
CCn1c(SCC(=O)Nc2sccc2C(N)=O)nnc1C1CC1 | 56µM* | ? | 2%[11.6 µM] | -9% | . | 14%
O=C1c2cc(Br)ccc2N(Cc2ccc(Br)cc2)S(=O)(=O)C1c1cc(Cl)c(Cl)cc1[N+](=O)[O-] (stereo not given) | ? | ? | ? | 22µM* | . | ?
Nc1ncnc2c1ncn2[C@@H]1O[C@H](COP(=O)(O)OP(=O)(O)OC[C@H]2OC(O)[C@H](O)[C@@H]2O)[C@@H](O)[C@H]1O (stereo not given in full) | . | 6%[19.4 µM] | . | . | . | .
Cc1ccc(NC(=O)C2CCCN2C(=O)OCc2ccccc2)cc1F (stereo not given) | ? | 79µM* | 2%[11.6 µM] | -9% | 30% | -24%
Cc1nnc(-c2cccc(Br)c2)c2cn(-c3ccccc3)nc12 | 1% | -7% | 2% | -1% | 14% | ?
COc1cc(C(=O)O)ccc1OC(C)=O | 89µM* | -3% | -26% | -3% | 24% | -6%
COc1cc(-c2ccc3oc(-c4ccsc4)cc(=O)c3c2)cc(OC)c1OC | 0% | -3% | -3% | -25% | . | 8%
CCNc1ccc(Br)cc(C(=O)/C=C/c2ccccc2Cl)c1=O | ? | ? | ? | 79µM* | . | -26%
CC(/C=C\c1ccccc1)=C/C(=O)O | 136% | 3% | -7% | -6% | -6% | 4%
COc1cccc(Cn2cccc(NC(=O)Nc3ccccc3C)c2=O)c1 | 13µM* | 4% | 0%[11.6 µM] | -5% | -28% | -32%
O=C1c2cccnc2C(=O)N1CO | 4% | -10% | -6% | -12% | 36% | -1%
O=C(N/N=C/c1ccc(OC(=O)c2cccs2)cc1)c1ccc(F)cc1 | 9% | -17% | -7% | ? | 18µM* | -17%
Cc1ccc(C(=O)Nc2cc(-c3nc4ncccc4o3)ccc2C)c(C)c1 | 12% | 1% | . | 79µM* | 4% | 15%
O=C(CSc1ccc(-c2ccco2)nn1)NCc1ccc(F)cc1 | -10% | -14% | -15% | -3% | -30% | 10%
COc1ccc(C(=O)n2nc(-c3ccco3)nc2N)cc1 | 16% | 1% | 1% | -4% | 25µM* | 4%
O=C1NC(c2ccccc2Cl)=N/C1=C/c1ccco1 | 28µM* | ? | -8%[11.6 µM] | -17% | ? | -4%
Cc1ccc(NC(=O)N/C=C/c2ccco2)c(C)c1 | ? | ? | -23%[57.1 µM] | 79µM* | ? | ?
CCc1ccc2[nH]c(=O)c(C(c3nnnn3CCOC)N3CCN(c4ccc(F)cc4)CC3)cc2c1 (stereo not given) | -2% | -7% | -9% | -14% | 7% | -12%
S=C1NC=NC2N=CNC12 (stereo not given) | . | -3%[60.1 µM] | . | . | . | .
